# Results filed as inconclusive are left out. Entries that show only a call come without a potency. Calls of active or inactive are those of the source. Unless noted, calls come from the whole dose curve; as a rule, active = well fitted curve in the direction sought with a large enough effect; inconclusive = small, poorly fitted or top-dose-only effect, or another doubt; inactive = no such curve, though single readings can be large; an effect the other way counts as inactive or inconclusive.
# Columns and labels:
# [1] = biological target: Beta-2 adrenergic receptor (Homo sapiens) (UniProt P07550); assay: qHTS validation assay of beta-arrestin-biased ligands of beta2-adrenergic receptor (AID 485366)
# Sequence of Beta-2 adrenergic receptor (Homo sapiens) (P07550 whole entry, looked up): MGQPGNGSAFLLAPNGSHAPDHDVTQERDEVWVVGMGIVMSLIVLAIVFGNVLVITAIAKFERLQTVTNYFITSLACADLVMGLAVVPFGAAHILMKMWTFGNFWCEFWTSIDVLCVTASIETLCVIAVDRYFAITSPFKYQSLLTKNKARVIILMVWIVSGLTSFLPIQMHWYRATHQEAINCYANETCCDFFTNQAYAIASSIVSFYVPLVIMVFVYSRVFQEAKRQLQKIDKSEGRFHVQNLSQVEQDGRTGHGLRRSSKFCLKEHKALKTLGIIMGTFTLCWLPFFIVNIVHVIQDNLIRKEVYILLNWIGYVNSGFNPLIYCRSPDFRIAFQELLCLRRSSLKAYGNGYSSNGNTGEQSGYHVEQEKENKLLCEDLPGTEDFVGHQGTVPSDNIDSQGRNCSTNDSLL
# How it was run: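 Agonism was measured as beta-arrestin recruitment to recombinant beta2-AR, releasing tTA to drive luciferase. Cells were exposed for 18 hr at 37 degrees C to a series up to 46 microM. %Activity from corrected luminescence gave concentration-response curves.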
# [2] = Quantitative high throughput screen for delayed death inhibitors of the malarial parasite plastid, 96 hour incubation (AID 488745); note: series mostly up to about 29 µM; nearly all actives have a fitted effect of over 70% in size
# How it was run: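 Two-generation (96 h) exposure of luciferase-reporter P. falciparum in erythrocytes, 2% hematocrit, 0.1% parasitemia final, 37 C, 5% CO2, RPMI 1640 with 0.5% Albumax. Growth inhibition scored by reduced luminescence.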
# [3] = Quantitative high throughput screen for delayed death inhibitors of the malarial parasite plastid, 48 hour incubation (AID 488752); note: nearly all actives have a fitted effect of over 65% in size
# How it was run: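 Cultures: infected erythrocytes at final 2% hematocrit and 0.1% parasitemia in Albumax-supplemented RPMI. Parasites express integrated firefly luciferase. Incubation with compound lasts 48 h before luminescent detection of remaining reporter activity.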
# [4] = biological target: Thioredoxin reductase 1, cytoplasmic (Rattus norvegicus) (UniProt O89049); assay: qHTS Assay for Substrates of Mammalian Selenoprotein Thioredoxin Reductase 1 (TrxR1) (AID 488772);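 note: series mostly up to about 57 µM; a drop in NADPH fluorescence below the no-compound background marks a TrxR1 substrate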
# Sequence of Thioredoxin reductase 1, cytoplasmic (Rattus norvegicus) (O89049 whole entry, looked up): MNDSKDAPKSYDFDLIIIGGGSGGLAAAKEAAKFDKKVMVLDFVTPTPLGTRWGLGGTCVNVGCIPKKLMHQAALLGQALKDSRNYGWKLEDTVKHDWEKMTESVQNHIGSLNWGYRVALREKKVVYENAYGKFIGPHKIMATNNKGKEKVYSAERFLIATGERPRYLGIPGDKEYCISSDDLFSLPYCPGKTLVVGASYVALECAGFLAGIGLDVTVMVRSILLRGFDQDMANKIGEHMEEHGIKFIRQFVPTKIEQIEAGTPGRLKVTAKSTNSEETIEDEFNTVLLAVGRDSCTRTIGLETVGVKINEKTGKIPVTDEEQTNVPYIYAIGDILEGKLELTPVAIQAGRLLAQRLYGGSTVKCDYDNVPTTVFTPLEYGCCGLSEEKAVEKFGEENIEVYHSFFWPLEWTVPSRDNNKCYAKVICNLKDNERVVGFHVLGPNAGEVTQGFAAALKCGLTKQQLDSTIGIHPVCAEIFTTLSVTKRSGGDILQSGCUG
# How it was run: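 In this dual-purpose format, potential substrates are identified from the first fluorescence read after selenite addition, not from the 8-minute delta. Rat enzyme is preincubated with NADPH and then with compound at ~22 deg C.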
# [5] = biological target: Flap endonuclease 1 (Homo sapiens) (UniProt P39748); assay: qHTS Validation Assay for the Inhibitors of Human Flap endonuclease 1 (FEN1) (AID 488816)
# Sequence of Flap endonuclease 1 (Homo sapiens) (P39748 whole entry, looked up): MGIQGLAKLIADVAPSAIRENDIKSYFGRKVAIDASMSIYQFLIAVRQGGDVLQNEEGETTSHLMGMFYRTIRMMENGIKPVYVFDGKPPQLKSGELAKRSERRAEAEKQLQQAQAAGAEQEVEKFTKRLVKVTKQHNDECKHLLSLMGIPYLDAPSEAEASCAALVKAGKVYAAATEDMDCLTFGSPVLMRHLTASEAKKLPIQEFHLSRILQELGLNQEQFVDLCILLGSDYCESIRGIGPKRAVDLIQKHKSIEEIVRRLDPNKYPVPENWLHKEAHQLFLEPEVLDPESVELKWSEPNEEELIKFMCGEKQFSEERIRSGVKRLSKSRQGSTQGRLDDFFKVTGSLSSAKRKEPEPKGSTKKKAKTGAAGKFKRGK
# How it was run: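 Enzyme reagent 10 nM; cpds pinned; 15 min RT preinc.; substrate 50 nM final; reads t=0 and 15 min; no-enzyme buffer wells as neg. control; normalized data, 4-parameter Hill fit.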
# [6] = biological target: M-phase phosphoprotein 8 (Homo sapiens) (UniProt Q99549); assay: qHTS Validation Assay for Inhibitors for MPP8 Chromodomain Interactions with Methylated Histone Tails (AID 488949);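 note: AlphaScreen signal from MPP8 chromodomain bound to biotinylated H3K9me3 peptide; top concentration of the series differs between compounds; nearly all actives have a fitted effect of over 55% in size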
# How it was run: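 AlphaScreen proximity signal from streptavidin donor and Ni-chelate acceptor beads (10 ug/mL each) reported binding of MPP8 to trimethyl-K9 H3(1-18) peptide, both at 50 nM. The complex formed 30 min before a 30 min compound exposure at room temperature, in PBS pH 7.4.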
# [7] = biological target: Chromobox protein homolog 1 (Homo sapiens) (UniProt P83916); assay: qHTS Validation Assay for Inhibitors of HP1-beta Chromodomain Interactions with Methylated Histone Tails (AID 488953); note: nearly all actives have a fitted effect of over 50% in size; note: potency is the fitted concentration of half-maximal effect
# Sequence of Chromobox protein homolog 1 (Homo sapiens) (P83916 whole entry, looked up): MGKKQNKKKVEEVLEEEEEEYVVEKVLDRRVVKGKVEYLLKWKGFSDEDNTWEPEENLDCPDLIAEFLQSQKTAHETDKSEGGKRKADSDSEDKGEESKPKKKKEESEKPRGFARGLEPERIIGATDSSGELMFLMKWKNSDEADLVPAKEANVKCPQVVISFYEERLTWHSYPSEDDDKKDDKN
# How it was run: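 Compounds pinned into a preassembled complex of HP1-beta and trimethyl-K9 histone H3(1-18) biotin peptide (50 nM each; PBS pH 7.4, 0.01% Tween-20). After 30 min, bead-based AlphaScreen detection followed.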
# [8] = biological target: Methanococcus maripaludis chaperonin (MmCpn) (UniProt Q6LX38); assay: High-Throughput Screening for Modulators of Cytosolic Chaperonin Activity: MmCpn Primary Screen (AID 488978);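 note: 50 nM MmCpn enzyme hydrolysing 30 µM ATP at 37 °C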
# How it was run: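 ATPase activity of 50 nM MmCpn was assayed with 30 uM ATP, 10 minutes at 37C, after a 5 min compound preincubation at room temperature. ADP production was read as HTRF emission at 590 and 665 nm.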
# [9] = biological target: Transient receptor potential cation channel subfamily V member 1 (Homo sapiens) (UniProt Q8NER1); assay: HTS Assay for Compounds that Act as Enhancers of the Vanilloid Receptor 1 (AID 488979)
# How it was run: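 TRPV1 cells loaded with Fluo-8 calcium dye; compound added and Ca2+ signal (ex 480/em 520 nm) followed 3 min, then capsaicin at EC20 added and read 2 more min to detect enhancement.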
# [10] = biological target: Thyrotropin receptor (Homo sapiens) (UniProt P16473); assay: qHTS Assay for Antagonists of the Thyroid Stimulating Hormone Receptor (AID 488980); note: series mostly up to about 58 µM
# Sequence of Thyrotropin receptor (Homo sapiens) (P16473 whole entry, looked up): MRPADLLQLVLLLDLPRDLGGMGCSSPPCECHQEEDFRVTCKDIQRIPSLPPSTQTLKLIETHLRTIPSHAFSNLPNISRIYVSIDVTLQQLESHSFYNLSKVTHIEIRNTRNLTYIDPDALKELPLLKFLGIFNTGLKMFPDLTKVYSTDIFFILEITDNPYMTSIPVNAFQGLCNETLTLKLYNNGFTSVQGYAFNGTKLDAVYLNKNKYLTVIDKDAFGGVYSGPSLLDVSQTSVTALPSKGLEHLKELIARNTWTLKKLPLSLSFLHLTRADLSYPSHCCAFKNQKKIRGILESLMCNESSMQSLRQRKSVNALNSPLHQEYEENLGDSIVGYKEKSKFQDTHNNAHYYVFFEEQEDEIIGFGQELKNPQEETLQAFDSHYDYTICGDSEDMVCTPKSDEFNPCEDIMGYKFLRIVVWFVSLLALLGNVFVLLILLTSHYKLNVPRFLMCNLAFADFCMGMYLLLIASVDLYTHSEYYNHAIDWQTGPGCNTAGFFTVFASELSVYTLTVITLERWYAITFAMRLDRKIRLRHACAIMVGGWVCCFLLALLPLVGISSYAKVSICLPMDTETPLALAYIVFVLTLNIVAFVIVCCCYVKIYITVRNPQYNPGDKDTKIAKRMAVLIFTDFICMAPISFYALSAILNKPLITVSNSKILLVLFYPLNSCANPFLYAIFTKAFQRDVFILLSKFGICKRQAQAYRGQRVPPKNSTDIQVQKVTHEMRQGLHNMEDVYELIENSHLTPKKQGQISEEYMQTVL
# How it was run: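 Inhibition of cAMP raised by EC80 TSH (4 nM final) was read by HTRF, with lysate cAMP competing against cAMP-d2 for cryptate antibody after 30 min at room temperature. The cells were transfected HEK293 held in phosphodiesterase inhibitor RO 20-1724 at 70 uM.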
# [11] = biological target: D(1A) dopamine receptor (Homo sapiens) (UniProt P21728); assay: HTS Assay for Allosteric Agonists of the Human D1 Dopamine Receptor: Primary Screen for Agonists (AID 488981)
# Sequence of D(1A) dopamine receptor (Homo sapiens) (P21728 whole entry, looked up): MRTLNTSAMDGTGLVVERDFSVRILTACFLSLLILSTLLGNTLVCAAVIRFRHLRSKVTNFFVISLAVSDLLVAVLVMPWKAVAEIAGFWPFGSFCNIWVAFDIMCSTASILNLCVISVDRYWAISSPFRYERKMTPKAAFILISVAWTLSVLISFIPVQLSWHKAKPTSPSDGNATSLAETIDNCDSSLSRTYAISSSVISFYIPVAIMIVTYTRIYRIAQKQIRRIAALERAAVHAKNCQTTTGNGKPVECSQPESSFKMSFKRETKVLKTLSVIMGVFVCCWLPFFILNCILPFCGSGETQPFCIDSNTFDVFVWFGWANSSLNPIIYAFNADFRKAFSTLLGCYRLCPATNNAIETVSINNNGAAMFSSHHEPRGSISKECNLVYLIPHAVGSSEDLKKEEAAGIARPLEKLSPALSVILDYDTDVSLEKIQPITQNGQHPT
# How it was run: (§1)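 Tetracycline-induced HEK293 Trex D1 cells with forced coupling to calcium, loaded with no-wash calcium dye; kinetic fluorescence read 180 s after compound addition for agonism, then a further 180 s after an EC20 dopamine challenge for potentiation.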
# [12] = biological target: D(1A) dopamine receptor (Homo sapiens) (UniProt P21728); assay: HTS Assay for Allosteric Agonists of the Human D1 Dopamine Receptor: Primary Screen for Potentiators (AID 488982)
# How it was run: as §1
# [13] = Validation screen for small molecules that induce genotoxicity in human embryonic kidney (HEK293T) cells expressing luciferase-tagged ELG1 (AID 493106)
# How it was run: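 In this validation screen, increased ELG1-luciferase signal flags compounds causing genetic stress. HEK293T reporter cells are treated 16 hr (37 °C, 5% CO2), developed with ONE-Glo for 30 min at room temperature, and imaged on a CCD-based reader.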
# [14] = biological target: ATPase family AAA domain-containing protein 5 (Homo sapiens) (UniProt Q96QE3); assay: Validation screen for small molecules that inhibit ELG1-dependent DNA repair in human embryonic kidney (HEK293T) cells expressing luciferase-tagged ELG1 (AID 493107);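 note: cells co-treated with the DNA-damaging agent 5-fluorouridine alongside compound; series mostly up to about 46 µM; inhibitors lower the ELG1-luciferase luminescence signal; nearly all actives have a fitted effect of over 70% in size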
# Sequence of ATPase family AAA domain-containing protein 5 (Homo sapiens) (Q96QE3 whole entry, looked up, the tested form may be a part): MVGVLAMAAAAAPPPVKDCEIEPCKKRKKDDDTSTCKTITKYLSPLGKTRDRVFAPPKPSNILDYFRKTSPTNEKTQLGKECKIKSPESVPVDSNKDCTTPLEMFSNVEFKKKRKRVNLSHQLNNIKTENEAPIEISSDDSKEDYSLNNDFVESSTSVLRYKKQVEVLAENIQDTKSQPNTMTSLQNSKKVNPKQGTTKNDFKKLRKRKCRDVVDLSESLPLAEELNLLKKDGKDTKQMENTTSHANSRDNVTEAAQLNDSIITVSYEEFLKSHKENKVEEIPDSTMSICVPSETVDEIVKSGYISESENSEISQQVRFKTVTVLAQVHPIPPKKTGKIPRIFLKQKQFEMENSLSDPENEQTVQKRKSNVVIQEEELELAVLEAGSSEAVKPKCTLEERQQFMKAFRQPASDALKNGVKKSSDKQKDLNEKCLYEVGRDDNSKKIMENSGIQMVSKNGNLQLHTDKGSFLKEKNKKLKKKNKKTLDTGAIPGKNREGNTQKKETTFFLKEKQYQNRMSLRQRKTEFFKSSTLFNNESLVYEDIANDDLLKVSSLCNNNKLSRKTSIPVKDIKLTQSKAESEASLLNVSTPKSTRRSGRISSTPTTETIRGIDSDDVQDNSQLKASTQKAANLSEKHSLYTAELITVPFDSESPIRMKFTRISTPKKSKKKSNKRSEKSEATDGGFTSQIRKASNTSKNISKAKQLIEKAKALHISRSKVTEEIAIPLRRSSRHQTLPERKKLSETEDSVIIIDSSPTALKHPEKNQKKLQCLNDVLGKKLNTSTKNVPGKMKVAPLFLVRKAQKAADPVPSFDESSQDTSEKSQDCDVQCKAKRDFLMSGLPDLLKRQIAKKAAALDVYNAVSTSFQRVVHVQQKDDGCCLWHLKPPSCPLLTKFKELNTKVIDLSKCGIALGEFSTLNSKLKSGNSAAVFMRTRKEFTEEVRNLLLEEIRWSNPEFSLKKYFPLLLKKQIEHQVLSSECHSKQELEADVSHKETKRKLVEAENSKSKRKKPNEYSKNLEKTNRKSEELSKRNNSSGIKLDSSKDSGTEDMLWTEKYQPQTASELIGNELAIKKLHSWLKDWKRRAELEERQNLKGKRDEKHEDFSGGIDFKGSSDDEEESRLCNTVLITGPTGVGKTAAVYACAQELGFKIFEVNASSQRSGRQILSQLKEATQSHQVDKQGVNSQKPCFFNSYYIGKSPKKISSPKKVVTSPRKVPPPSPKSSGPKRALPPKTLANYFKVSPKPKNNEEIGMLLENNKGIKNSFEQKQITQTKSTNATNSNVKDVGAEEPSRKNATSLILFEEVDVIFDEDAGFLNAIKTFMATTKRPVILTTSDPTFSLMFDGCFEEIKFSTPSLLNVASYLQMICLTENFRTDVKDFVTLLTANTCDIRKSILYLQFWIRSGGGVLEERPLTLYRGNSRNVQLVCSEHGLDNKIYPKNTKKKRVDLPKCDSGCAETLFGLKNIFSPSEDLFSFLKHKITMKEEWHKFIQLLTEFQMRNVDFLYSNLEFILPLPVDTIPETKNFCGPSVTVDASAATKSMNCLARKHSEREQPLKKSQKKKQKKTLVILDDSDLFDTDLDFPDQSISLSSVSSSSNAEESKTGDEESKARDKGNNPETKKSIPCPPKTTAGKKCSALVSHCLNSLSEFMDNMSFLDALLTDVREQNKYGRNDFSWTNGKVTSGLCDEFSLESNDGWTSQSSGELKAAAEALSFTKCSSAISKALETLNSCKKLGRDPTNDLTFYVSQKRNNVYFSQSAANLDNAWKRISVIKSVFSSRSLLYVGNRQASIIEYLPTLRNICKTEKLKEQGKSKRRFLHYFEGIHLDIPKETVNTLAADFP
# How it was run: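 Compounds reducing 5-fluorouridine-driven ELG1-luciferase signal in HEK293T cells were scored; exposure lasted 16 hr at 37 °C with luminescence detected via ONE-Glo.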
# [15] = biological target: Thyrotropin-releasing hormone receptor (Homo sapiens) (UniProt P34981); assay: qHTS for Small Molecule Agonists and Allosteric Enhancers of Human TRH Receptor: Validation Screen for Agonists (AID 493127;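 active = calcium activation more than 3 SD above the typical response in the agonist read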;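 note: intracellular calcium rise by fluo-8 fluorescence before TRH EC20 addition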); conditions: TRH receptor agonist cell assay; at 2 µM; hits give high values
# Sequence of Thyrotropin-releasing hormone receptor (Homo sapiens) (P34981 whole entry, looked up): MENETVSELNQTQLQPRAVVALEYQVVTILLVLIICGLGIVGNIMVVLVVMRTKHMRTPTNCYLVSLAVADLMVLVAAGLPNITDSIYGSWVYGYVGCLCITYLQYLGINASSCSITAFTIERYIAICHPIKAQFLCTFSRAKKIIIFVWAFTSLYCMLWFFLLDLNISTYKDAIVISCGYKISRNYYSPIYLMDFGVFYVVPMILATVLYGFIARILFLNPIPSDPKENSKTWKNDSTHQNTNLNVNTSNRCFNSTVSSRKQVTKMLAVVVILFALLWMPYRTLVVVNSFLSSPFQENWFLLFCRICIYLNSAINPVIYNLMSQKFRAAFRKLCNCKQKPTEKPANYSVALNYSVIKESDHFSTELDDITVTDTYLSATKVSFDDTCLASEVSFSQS
# How it was run: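 Kinetic fluorescence assay of agonist-induced calcium release: overnight-plated TRHR cells, room-temperature fluo-8 loading, baseline then compound addition with per-second reads.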
# [16] = biological target: D(1A) dopamine receptor (Homo sapiens) (UniProt P21728); assay: HTS Assay for Allosteric Agonists of the Human D1 Dopamine Receptor: Primary Screen for Antagonists (AID 488983);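 note: calcium flux response to an EC80 dopamine challenge measured with no-wash dye; nearly all actives have a fitted effect of over 65% in size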
# How it was run: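 In this primary screen, compounds are applied to calcium-dye-loaded HEK293 T-REx cells with force-coupled D1 expression induced overnight at 30 C. An EC80 of dopamine follows the 180 s compound phase, and calcium is monitored for a further 180 s.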
# [17] = biological target: Thioredoxin reductase 1, cytoplasmic (Rattus norvegicus) (UniProt O89049); assay: qHTS Assay for Inhibitors of Mammalian Selenoprotein Thioredoxin Reductase 1 (TrxR1) (AID 488773); conditions: Potency: inhibition;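 note: drop in NADPH fluorescence over an 8 min run after selenite addition; series mostly up to about 57 µM; nearly all actives have a fitted effect of over 40% in size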
# How it was run: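 Inhibition is scored from the loss of NADPH fluorescence between first and last reads of an 8-min kinetic run. Selenite (400 uM) was the substrate, added after 15 min compound preincubation at room temperature.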
Structure (SMILES),outcome [1],Potency [2],Potency [3],outcome [4],Potency [5],Potency [6],Potency [7],outcome [8],outcome [9],outcome [10],Potency [11],Potency [12],Potency [13],Potency [14],activation [15],Potency [16],Potency [17]
NC1(C(=O)O)CCc2cc(C(=O)O)ccc21 (stereo not given),inactive,inactive,inactive,inactive,inactive,inactive,inactive,inactive,inactive,inactive,inactive,inactive,inactive,inactive,1.19% (inactive),–,–
Cc1nc(N=Nc2ccc(C(=O)O)cc2)c(COP(=O)(O)O)c(C=O)c1O,inactive,inactive,inactive,inactive,inactive,inactive,50.1 µM (active),inactive,inactive,inactive,inactive,–,inactive,inactive,0.125% (inactive),–,–
N[C@@H](Cc1c[nH]c2ccccc12)C(=O)O,inactive,inactive,inactive,inactive,inactive,inactive,inactive,inactive,inactive,inactive,inactive,inactive,inactive,inactive,-0.125% (inactive),inactive,–
C/C(=C\c1ccc(C(=O)O)cc1)c1ccc2c(c1)C(C)(C)CCC2(C)C,inactive,inactive,inactive,inactive,–,inactive,–,inactive,inactive,inactive,inactive,inactive,inactive,inactive,-6% (inactive),inactive,–
Cn1c(=O)c2[nH]c(C3CCCC3)nc2n(C)c1=O,inactive,inactive,inactive,inactive,inactive,inactive,inactive,inactive,inactive,inactive,inactive,inactive,inactive,inactive,0.125% (inactive),inactive,–
O=c1[nH]ccc2c(O)cccc12,inactive,inactive,inactive,inactive,–,inactive,inactive,inactive,inactive,inactive,inactive,inactive,inactive,inactive,1.12% (inactive),inactive,inactive
CCSC(=N)N,inactive,inactive,inactive,inactive,–,inactive,–,inactive,inactive,inactive,inactive,inactive,inactive,inactive,0.812% (inactive),inactive,inactive
CCN(CC)CCOC(=O)c1cc(Cl)c(N)cc1OC,inactive,inactive,inactive,inactive,–,inactive,inactive,inactive,inactive,inactive,–,inactive,inactive,inactive,1.5% (inactive),inactive,inactive
CCCCCCCCCCC/C=C\C(C)(C)/C=C\CCCC(=O)O,inactive,inactive,inactive,inactive,–,inactive,inactive,inactive,inactive,inactive,inactive,–,inactive,inactive,0.562% (inactive),inactive,inactive
O=C(O)C1=CCNCC1,inactive,inactive,inactive,inactive,–,inactive,inactive,inactive,inactive,inactive,inactive,–,inactive,–,1.25% (inactive),–,inactive
COc1cc(C(O)C(=O)O)ccc1O (stereo not given),inactive,inactive,inactive,inactive,–,inactive,–,inactive,inactive,inactive,inactive,–,inactive,inactive,1.12% (inactive),inactive,–
[Li+],inactive,inactive,inactive,inactive,–,inactive,inactive,inactive,inactive,inactive,inactive,–,inactive,–,1.31% (inactive),inactive,–
NCCC1CCCC(CCN)N1 (stereo not given),inactive,inactive,inactive,inactive,–,inactive,–,inactive,inactive,inactive,inactive,inactive,inactive,inactive,1.19% (inactive),inactive,inactive

# From PubChem BioAssay (NCATS)
